Data published in the supplement of paper PMC10849652.
About 7,900 targets were measured; listed, in parts, are those with a hit and a random draw of the rest. About 0.6% of all pairs of compound and target were hits. Unmarked numbers belong to inactive results.

Experiments:
Test in all cases: log2 fold change, soluble protein after heating vs DMSO (PISA); higher = thermal stabilisation; K562 cells, 10 uM, 30 min; active = over 0.2 and 3.5 SD of the protein, either way, in both replicates (recomputed)
[1] = compound: CS(=O)(=O)c1ccc(-c2cnc(N)c(C(=O)Nc3ccccc3)n2)cc1
Outline: (§1)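 K562 cells (2×10^6 cells/mL) were treated with 10 μM compound for 30 min, and aliquots were heated for 3 min over 48°C-58°C. Pooled aliquots were extracted in PBS with 0.5% NP-40 at 4°C, and the supernatant after 21,000xg for 90 min was measured by TMTpro 16plex LC-MS/MS with channel sums equalised. Reported thermal stability, relative to control samples and from duplicates, is a log2 fold change.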

[2] = compound: C[C@@H](Oc1cc(-c2cnn(C3CCNCC3)c2)cnc1N)c1c(Cl)ccc(F)c1Cl [crizotinib]
Outline: as §1

[3] = compound: C[C@@H]1COCCN1C2=NC(=NC(=C2)C3(CC3)S(=O)(=O)C)C4=C5C=CNC5=CC=C4
Outline: as §1

[4] = compound: C[C@H](C1=CC=C(C=C1)C(=O)NC2=C3C=CNC3=NC=C2)N
Outline: as §1

[5] = compound: C[C@H](Nc1ncnc2nc[nH]c12)c1cc2cccc(Cl)c2c(=O)n1-c1ccccc1 [duvelisib]
Outline: as §1

[6] = compound: Cc1cc(Nc2cc(CN3CCOCC3)c3nc(C)c(Cc4ccc(Cl)cc4F)n3n2)n[nH]1 [gandotinib]
Outline: as §1

[7] = compound: Cc1cc(Nc2cc(N3CCN(C)CC3)nc(Sc3ccc(NC(=O)C4CC4)cc3)n2)n[nH]1 [tozasertib]
Outline: as §1

[8] = compound: Cc1cc(SCc2sc(-c3ccc(C(F)(F)F)cc3)nc2C)ccc1OCC(=O)O
Outline: as §1

[9] = compound: Cc1ccc(-n2nc(C(C)(C)C)cc2NC(=O)Nc2ccc(OCCN3CCOCC3)c3ccccc23)cc1 [doramapimod]
Outline: as §1

[10] = compound: Cc1ccc(C(=O)N(CCCN)[C@@H](c2nc3cc(Cl)ccc3c(=O)n2Cc2ccccc2)C(C)C)cc1 [ispinesib]
Outline: as §1

Sequence of UniProt O60911 (O60911 whole entry, looked up): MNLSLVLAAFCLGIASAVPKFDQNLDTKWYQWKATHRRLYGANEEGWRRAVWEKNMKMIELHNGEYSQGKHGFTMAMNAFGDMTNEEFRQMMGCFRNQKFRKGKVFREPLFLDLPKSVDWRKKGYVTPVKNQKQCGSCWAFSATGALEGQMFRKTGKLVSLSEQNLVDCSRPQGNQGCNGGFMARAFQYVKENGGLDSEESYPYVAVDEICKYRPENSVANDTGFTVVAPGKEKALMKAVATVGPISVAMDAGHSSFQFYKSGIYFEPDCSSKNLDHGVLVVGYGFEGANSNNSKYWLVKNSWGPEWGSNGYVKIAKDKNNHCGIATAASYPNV
Sequence of UniProt P18074 (P18074 whole entry, looked up): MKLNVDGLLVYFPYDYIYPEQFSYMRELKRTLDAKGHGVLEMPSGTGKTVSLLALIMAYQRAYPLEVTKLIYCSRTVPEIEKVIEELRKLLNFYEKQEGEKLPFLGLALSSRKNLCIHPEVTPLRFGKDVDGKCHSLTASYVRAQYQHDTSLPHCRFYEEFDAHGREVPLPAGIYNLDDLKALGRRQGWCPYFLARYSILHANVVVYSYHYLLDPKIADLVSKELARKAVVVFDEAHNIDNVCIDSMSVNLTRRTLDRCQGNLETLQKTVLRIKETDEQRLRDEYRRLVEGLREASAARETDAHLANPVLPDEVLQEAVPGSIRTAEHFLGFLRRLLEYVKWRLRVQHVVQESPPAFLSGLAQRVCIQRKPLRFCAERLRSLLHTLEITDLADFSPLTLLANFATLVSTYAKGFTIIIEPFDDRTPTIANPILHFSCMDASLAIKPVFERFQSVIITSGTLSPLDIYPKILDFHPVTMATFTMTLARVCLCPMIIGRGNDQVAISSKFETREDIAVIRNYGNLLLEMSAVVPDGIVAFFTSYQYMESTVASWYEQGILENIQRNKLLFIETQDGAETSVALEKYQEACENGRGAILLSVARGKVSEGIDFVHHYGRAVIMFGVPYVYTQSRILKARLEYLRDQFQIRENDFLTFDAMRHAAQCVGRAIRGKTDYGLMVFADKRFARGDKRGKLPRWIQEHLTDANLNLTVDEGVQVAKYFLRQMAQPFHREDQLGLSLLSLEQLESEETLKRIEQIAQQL
Sequence of UniProt Q14203 (Q14203 whole entry, looked up): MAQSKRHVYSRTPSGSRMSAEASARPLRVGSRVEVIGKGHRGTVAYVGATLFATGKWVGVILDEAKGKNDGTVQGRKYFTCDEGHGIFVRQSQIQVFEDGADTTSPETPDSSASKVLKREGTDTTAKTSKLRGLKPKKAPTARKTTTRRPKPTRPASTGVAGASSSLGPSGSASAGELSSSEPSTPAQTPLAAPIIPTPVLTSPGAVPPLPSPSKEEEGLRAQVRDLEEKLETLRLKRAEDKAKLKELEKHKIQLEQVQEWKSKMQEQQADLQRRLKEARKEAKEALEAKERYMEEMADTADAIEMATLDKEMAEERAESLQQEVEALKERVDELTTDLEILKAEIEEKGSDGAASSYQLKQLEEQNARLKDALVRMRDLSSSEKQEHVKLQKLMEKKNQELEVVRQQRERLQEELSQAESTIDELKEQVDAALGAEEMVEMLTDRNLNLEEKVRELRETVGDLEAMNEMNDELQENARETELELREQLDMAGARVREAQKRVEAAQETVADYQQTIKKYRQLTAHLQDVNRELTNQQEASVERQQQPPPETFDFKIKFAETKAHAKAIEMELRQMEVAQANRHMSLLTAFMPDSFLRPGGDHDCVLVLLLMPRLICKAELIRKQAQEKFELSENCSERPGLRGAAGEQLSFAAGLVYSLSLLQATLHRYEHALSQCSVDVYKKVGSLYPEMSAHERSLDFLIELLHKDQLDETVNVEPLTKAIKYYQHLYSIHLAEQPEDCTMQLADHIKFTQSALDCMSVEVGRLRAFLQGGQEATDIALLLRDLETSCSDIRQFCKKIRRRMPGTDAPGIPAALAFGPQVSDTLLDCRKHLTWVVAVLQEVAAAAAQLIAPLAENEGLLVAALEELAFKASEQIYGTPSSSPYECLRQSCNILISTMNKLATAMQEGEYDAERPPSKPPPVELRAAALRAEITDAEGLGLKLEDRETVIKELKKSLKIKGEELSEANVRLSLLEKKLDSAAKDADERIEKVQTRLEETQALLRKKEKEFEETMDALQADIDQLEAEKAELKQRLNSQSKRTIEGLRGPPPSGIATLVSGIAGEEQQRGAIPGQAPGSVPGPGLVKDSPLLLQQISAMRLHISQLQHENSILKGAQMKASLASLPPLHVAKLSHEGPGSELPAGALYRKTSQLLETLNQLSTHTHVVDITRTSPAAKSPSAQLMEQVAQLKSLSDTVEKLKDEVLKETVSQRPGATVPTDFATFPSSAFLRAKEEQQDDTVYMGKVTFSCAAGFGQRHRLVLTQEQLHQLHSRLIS
Sequence of UniProt Q96G46 (Q96G46 whole entry, looked up): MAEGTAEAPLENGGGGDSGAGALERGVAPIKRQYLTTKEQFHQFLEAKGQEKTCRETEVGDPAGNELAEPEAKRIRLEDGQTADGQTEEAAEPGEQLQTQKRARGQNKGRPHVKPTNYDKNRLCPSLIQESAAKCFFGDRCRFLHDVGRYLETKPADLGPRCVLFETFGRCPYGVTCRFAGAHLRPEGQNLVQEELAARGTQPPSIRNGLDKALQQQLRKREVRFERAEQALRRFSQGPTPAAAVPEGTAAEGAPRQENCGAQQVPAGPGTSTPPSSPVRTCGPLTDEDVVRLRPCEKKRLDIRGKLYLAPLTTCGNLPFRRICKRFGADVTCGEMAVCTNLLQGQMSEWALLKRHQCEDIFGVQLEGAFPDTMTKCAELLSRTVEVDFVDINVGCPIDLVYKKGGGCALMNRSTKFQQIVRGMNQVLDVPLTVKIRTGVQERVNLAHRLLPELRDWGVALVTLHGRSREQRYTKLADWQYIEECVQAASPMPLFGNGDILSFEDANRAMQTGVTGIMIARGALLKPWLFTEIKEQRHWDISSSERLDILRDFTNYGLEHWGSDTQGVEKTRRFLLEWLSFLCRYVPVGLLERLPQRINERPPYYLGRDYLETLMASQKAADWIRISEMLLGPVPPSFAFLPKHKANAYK
Sequence of UniProt Q9NSI2 (Q9NSI2 whole entry, looked up): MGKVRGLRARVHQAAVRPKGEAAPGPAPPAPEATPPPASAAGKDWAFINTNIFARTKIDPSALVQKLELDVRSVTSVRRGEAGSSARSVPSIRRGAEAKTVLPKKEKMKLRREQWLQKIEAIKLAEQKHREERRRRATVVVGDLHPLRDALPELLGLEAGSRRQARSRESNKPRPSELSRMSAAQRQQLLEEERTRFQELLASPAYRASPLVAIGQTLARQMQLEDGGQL
Sequence of UniProt Q9NQZ7 (Q9NQZ7 whole entry, looked up): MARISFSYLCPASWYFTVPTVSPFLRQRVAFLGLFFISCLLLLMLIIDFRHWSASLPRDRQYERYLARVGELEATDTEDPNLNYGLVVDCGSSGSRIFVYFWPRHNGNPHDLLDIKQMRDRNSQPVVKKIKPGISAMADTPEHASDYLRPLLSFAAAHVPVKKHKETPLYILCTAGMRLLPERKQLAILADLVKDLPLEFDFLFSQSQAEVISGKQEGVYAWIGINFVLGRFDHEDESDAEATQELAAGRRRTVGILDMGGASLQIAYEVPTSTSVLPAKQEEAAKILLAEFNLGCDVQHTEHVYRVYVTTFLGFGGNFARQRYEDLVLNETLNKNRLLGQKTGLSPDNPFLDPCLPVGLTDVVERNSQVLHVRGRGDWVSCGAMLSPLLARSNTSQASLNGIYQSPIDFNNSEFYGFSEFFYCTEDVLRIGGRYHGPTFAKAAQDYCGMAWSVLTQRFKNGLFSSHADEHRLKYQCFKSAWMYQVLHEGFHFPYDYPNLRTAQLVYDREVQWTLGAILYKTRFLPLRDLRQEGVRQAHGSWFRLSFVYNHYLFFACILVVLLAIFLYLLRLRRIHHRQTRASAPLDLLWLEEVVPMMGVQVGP
Sequence of UniProt P50570 (P50570 whole entry, looked up): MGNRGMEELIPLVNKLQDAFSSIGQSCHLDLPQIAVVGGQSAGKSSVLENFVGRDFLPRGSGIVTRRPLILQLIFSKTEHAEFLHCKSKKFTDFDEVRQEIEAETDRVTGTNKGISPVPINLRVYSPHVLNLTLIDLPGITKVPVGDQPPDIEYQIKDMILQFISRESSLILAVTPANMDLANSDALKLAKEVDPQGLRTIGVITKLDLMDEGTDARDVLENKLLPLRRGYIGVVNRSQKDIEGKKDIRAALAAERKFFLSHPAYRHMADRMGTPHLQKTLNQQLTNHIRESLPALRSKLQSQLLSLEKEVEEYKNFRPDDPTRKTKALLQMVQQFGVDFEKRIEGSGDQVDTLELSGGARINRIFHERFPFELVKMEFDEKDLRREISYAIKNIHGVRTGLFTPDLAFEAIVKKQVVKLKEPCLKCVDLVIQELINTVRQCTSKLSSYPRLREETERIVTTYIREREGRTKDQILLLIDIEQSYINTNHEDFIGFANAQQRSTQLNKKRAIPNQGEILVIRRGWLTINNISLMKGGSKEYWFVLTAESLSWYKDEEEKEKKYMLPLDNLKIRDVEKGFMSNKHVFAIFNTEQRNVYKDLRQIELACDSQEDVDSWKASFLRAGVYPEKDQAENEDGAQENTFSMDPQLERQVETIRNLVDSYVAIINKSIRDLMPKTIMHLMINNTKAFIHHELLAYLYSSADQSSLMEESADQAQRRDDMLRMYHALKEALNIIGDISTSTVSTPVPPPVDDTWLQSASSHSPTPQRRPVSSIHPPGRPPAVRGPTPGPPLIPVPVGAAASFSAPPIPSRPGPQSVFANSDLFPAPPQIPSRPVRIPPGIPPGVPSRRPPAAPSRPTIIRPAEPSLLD
Sequence of UniProt Q8NBA8 (Q8NBA8 whole entry, looked up): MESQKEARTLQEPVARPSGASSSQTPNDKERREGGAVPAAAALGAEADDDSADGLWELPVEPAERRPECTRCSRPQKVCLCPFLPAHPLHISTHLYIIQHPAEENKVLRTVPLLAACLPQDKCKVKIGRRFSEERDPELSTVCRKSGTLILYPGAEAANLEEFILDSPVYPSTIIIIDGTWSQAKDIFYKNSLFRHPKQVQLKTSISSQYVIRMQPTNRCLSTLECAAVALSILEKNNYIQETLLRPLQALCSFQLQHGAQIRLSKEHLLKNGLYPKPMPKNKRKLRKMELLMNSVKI

| Target | log2 fold change [1] | log2 fold change [2] | log2 fold change [3] | log2 fold change [4] | log2 fold change [5] | log2 fold change [6] | log2 fold change [7] | log2 fold change [8] | log2 fold change [9] | log2 fold change [10] |
| --- | --- | --- | --- | --- | --- | --- | --- | --- | --- | --- |
| CUX1 isoform 2 (UniProt Q13948) | -0.217 | -0.063 | 0.029 | -0.063 | 0.029 | -0.046 | -0.029 | 0.002 | -0.015 | -0.008 |
| FAAP100 (UniProt Q0VG06) | -0.043 | -0.027 | 0.142 | -0.051 | 0.041 | -0.096 | -0.023 | -0.077 | 0.033 | -0.006 |
| EZH2 isoform 2 (UniProt Q15910) | -0.012 | -0.196 | -0.039 | 0.072 | -0.112 |  | -0.12 | 0.279 | 0.095 |  |
| CTSS (UniProt P25774) | -0.007 | 0.063 |  | 0.059 | 0.01 | 0.018 | -0.114 | 0.045 | 0.043 | 0.049 |
| DSN1 (UniProt Q9H410) | -0.015 | -0.016 | 0.086 | -0.05 | 0.098 |  | 0.026 | -0.07 | 0.007 | 0.055 |
| DCTN1 isoform 4 (UniProt Q14203) | -0.013 | -0.112 | 0.015 | 0.131 | -0.045 | 0.016 | 0.037 | 0.111 | 0.088 | -0.141 |
| DCP2 (UniProt Q8IU60) | -0.211 | 0.779 (active) | 0.119 | 0.009 | -0.049 |  | 0.219 | 0.095 | 0.147 | -0.045 |
| CUTA isoform 2 (UniProt O60888) | 0.073 | -0.045 | 0.021 | -0.001 | 0.01 | 0.131 | -0.05 | -0.049 | -0.019 | 0.109 |
| DUS3L (UniProt Q96G46) | -0.015 | 0.112 | 0.019 | -0.075 | -0.005 | -0.027 | 0.043 | 0.022 | 0.033 | 0 |
| DNTTIP2 (UniProt Q5QJE6) | 0.012 | -0.028 | -0.051 | 0.268 | -0.26 | 0.107 | -0.037 | 0.052 | 0.129 | -0.093 |
| FAM193B (UniProt Q96PV7) | -0.065 | -0.081 | -0.097 | 0.348 | -0.18 |  | 0.062 | -0.189 | -0.046 |  |
| CTSV (UniProt O60911) | 0.073 | -1.59 (active) | 0.099 | -0.01 | -0.039 | -0.334 | -0.031 | -0.04 | -0.005 | -0.453 (active) |
| ENTPD7 (UniProt Q9NQZ7) | 0.256 | 0.084 | -0.037 |  | -0.178 |  | 0.185 | 0.014 | 0.025 |  |
| DNAJC24 (UniProt Q6P3W2) | -0.054 | 0.055 | -0.031 | -0.004 | -0.028 |  | 0.05 | -0.024 | 0.038 | 0.01 |
| EIF2S3 (UniProt P41091) | -0.071 | -0.014 | -0.219 (active) | 0.053 | -0.037 | 0.077 | -0.031 | 0.014 | 0.038 | -0.088 |
| EIF4A1 (UniProt P60842) | -0.055 | -0.058 | 0.03 | -0.015 | 0.007 | -0.206 | -0.008 | 0.047 | 0.025 | -0.11 |
| DYNC1I2 isoform 2 (UniProt Q13409) | 0.185 | -0.05 | -0.02 | -0.647 (active) |  |  | 0.044 |  | -0.079 | 0.06 |
| DNM2 isoform 4 (UniProt P50570) | -0.302 | -0.087 | -0.039 | -0.087 | 0.159 | 0.126 |  | 0.5 | -0.203 | 0.092 |
| EIF4E2 (UniProt O60573) | 0.151 | -0.018 | -0.027 | 0.085 | 0.037 |  | 0.044 | 0.07 | -0.069 | -0.087 |
| EVC2 (UniProt Q86UK5) | 0.022 | -0.061 | -0.244 | -0.209 | -0.162 | 0.071 | 0.02 | -0.052 | 0 | 0.065 |
| EIF3J isoform 2 (UniProt O75822) | 0.035 | 0.049 | -0.043 |  | 0.161 |  | -0.136 | -0.038 | 0.011 |  |
| DNAH5 (UniProt Q8TE73) | 0.049 | 0.145 | -0.007 | -0.076 | 0.117 | 0.013 | 0.082 | -0.052 | -0.031 | 0.057 |
| DTYMK (UniProt P23919) | 0.046 | -0.146 | 0 | -0.022 | 0.094 | -0.217 | -0.109 | -0.009 | -0.025 | 0.032 |
| DBNL isoform 3 (UniProt Q9UJU6) | 0.041 | -0.116 | 0.073 | -0.016 | 0.037 | -0.094 | 0.048 | -0.015 | 0.054 | -0.048 |
| DTWD2 (UniProt Q8NBA8) | 0.06 | 0.133 | 0.137 | -0.103 | -0.036 | 0.027 | -0.019 | 0 | 0.009 | -0.092 |
| ELF1 (UniProt P32519) | 0.093 | -0.06 | -0.006 | -0.007 | 0.032 |  | 0.008 | 0.057 | -0.039 | -0.038 |
| ELAC1 (UniProt Q9H777) | -0.045 | 0.011 | -0.13 | -0.137 | 0.062 | -0.021 |  | 0.004 | 0.007 |  |
| ERCC2 (UniProt P18074) | 0.011 | 0.059 | -0.046 | -0.013 | -0.035 | -0.035 | -0.014 | 0.08 | 0.031 | -0.045 |
| FAM207A (UniProt Q9NSI2) | 0.009 | 0.075 | 0.08 |  | 0.128 | -0.039 | 0.053 | -0.098 | 0.101 | -0.077 |
